Experiment [1] can be described thus: qHTS assay to identify small molecule antagonists of the glucocorticoid receptor (GR) signaling pathway - cell viability counter screen (AID 720693). Also: nearly all actives have a fitted effect of over 55% in size. For orientation: Quantitative high-throughput screening tests each substance at several concentrations.
A short description of experiment [2]: qHTS assay to identify small molecule antagonists of the androgen receptor (AR) signaling pathway - cell viability counter screen (AID 743033; also: nearly all actives have a fitted effect of over 45% in size).
Experiment [3] is described as follows: qHTS assay to identify small molecule antagonists of the androgen receptor (AR) signaling pathway using the MDA cell line - cell viability counter screen (AID 743041; also: nearly all actives have a fitted effect of over 45% in size). Put shortly:
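In this qHTS counter assay, fluorescence intensity after CellTiter-Fluor addition indicated viability of MDA-kb2 AR-luc cells given compounds and R1881 for 16 h at 37C.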

Experiment [4] can be described thus: qHTS assay to identify small molecule antagonists of the thyroid receptor (TR) signaling pathway - cell viability counter screen (AID 743064). Also: nearly all actives have a fitted effect of over 50% in size. Also: potency is read from the fitted curve at half-maximal effect. Put shortly: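 GH3.TRE-Luc cells, 4 h pre-plating; cpd + T3 1 nM final; 37 °C 23.5 h; CellTiter-Fluor 30 min; fluorescence read.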
Experiment [5] deals with thyroid hormone receptor (rat, GH3 cells). Briefly: qHTS assay to identify small molecule agonists of the thyroid receptor (TR) signaling pathway (AID 743066; calls by dose curve).
Experiment [6] has as its target Estrogen receptor (Homo sapiens) (UniProt P03372). The experiment can be described thus: qHTS assay to identify small molecule antagonists of the estrogen receptor alpha (ER-alpha) signaling pathway (AID 743069; active = well fitted curve in the direction sought with a large enough effect in the signal ratio in the repeat runs, not every such curve was filed as active; inconclusive = weak or mixed curves, or effect the other way; inactive = no such curve, though single readings can be large or run the other way; the % refers to the signal ratio; also: potency is read from the fitted curve at half-maximal effect). Put shortly:
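A 17beta-estradiol challenge was applied right after compound transfer to ER-alpha-UAS-bla HEK293 cells previously kept in charcoal-stripped serum. Plates stood 18 hr at 37C and 5% CO2; fluorescence was read following 2 hr FRET substrate loading at room temperature.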

A short description of experiment [7]: qHTS assay to identify small molecule antagonists of the estrogen receptor alpha (ER-alpha) signaling pathway - cell viability counter screen (AID 743074; calls by dose curve;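 also: HEK293 cells carrying ER-alpha-UAS-bla reporter stimulated with 17beta-estradiol; nearly all actives have a fitted effect of over 45% in size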).
Experiment [8] addresses Estrogen receptor (Homo sapiens) (UniProt P03372). The experiment can be described thus: qHTS assay to identify small molecule agonists of the estrogen receptor alpha (ER-alpha) signaling pathway (AID 743075; calls by dose curve;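 also: HEK293 GripTite cells with ER-alpha and UAS-driven beta-lactamase reporter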).
The target is the same in experiment [9]. Briefly: qHTS assay to identify small molecule agonists of the estrogen receptor alpha (ER-alpha) signaling pathway using the BG1 cell line (AID 743079). Also: nearly all actives have a fitted effect of over 20% in size. Also: potency is read from the fitted curve at half-maximal effect.
Experiment [10] is described as follows: qHTS assay to identify small molecule antagonists of the estrogen receptor alpha (ER-alpha) signaling pathway using the BG1 cell line (AID 743080; calls by dose curve;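 also: BG1 cells stimulated with 17beta-estradiol alongside compound; nearly all actives have a fitted effect of over 25% in size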; also: potency is read from the fitted curve at half-maximal effect). Put shortly: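 Readout is ONE-Glo luminescence, taken 30 min at room temperature after reagent addition, preceded by a CellTiter-Fluor viability read; BG1-Luc-4E2 cells had received compound and 17beta-estradiol for 21.5 h at 37 C.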

Experiment [11] is described as follows: qHTS assay to identify small molecule antagonists of the estrogen receptor alpha (ER-alpha) signaling pathway using the BG1 cell line - cell viability counter screen (AID 743081).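 Also: compound given together with 17beta-estradiol as the ER stimulus; series mostly up to about 70 µM; nearly all actives have a fitted effect of over 45% in size.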
The target in experiment [12] is Aromatase (Homo sapiens) (UniProt P11511). Briefly: qHTS assay to identify aromatase inhibitors (AID 743083). Also: nearly all actives have a fitted effect of over 55% in size. Also: potency is read from the fitted curve at half-maximal effect.
Experiment [13] is described as follows: qHTS assay for identifying genotoxic compounds that show differential cytotoxicity against isogenic chicken DT40 cell lines with known DNA damage response pathways - Rad54/Ku70 mutant cell line (AID 743015). Also: nearly all actives have a fitted effect of over 60% in size. Also: potency is read from the fitted curve at half-maximal effect.
A short description of experiment [14]: qHTS assay to identify small molecule antagonists of the thyroid receptor (TR) signaling pathway (AID 743065). Also: nearly all actives have a fitted effect of over 55% in size. Also: potency is read from the fitted curve at half-maximal effect. In outline:
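GH3.TRE-Luc rat pituitary cells carrying two TR response elements driving luciferase were plated for 4 h, given compound plus 1 nM T3 (final), and incubated 23.5 h at 37 C. ONE-Glo luminescence measured reporter inhibition; CellTiter-Fluor fluorescence tracked cytotoxicity.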

Experiment [15] addresses Androgen receptor (Homo sapiens) (UniProt P10275). The experiment can be described thus: qHTS assay to identify small molecule agonists of the androgen receptor (AR) signaling pathway using the MDA cell line (AID 743040; also: nearly all actives have a fitted effect of over 20% in size). Put shortly:
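Cell-based luciferase reporter: MDA-kb2, MMTV promoter (AR + GR response elements). 16 h compound exposure at 37C; ONE-Glo, 30 min RT, luminescence.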

The nature of experiment [16]: qHTS assay for identifying genotoxic compounds that show differential cytotoxicity against isogenic chicken DT40 cell lines with known DNA damage response pathways - wild type cell line (AID 743012). Also: potency is read from the fitted curve at half-maximal effect; nearly all actives have a fitted effect of over 60% in size. Put shortly:
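CellTiter-Glo luminescence readout of viability in wild type DT40 cells after 40 h compound exposure at 37 C/5% CO2; 300 cells/well; reagent incubated 30 min at room temperature before reading.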

Experiment [17] is described as follows: qHTS assay for identifying genotoxic compounds that show differential cytotoxicity against isogenic chicken DT40 cell lines with known DNA damage response pathways - Rev3 mutant cell line (AID 743014). Also: potency is read from the fitted curve at half-maximal effect; nearly all actives have a fitted effect of over 55% in size.
The target in experiment [18] is Androgen receptor (Homo sapiens) (UniProt P10275). Briefly: qHTS assay to identify small molecule agonists of the androgen receptor (AR) signaling pathway (AID 743036; active = well fitted activation curve with a large enough effect in the signal ratio in the repeat runs, with a control signal flat, not every such curve was filed as active; inconclusive = weak or mixed curves, or effect the other way; inactive = no such curve, though single readings can be large or run the other way; the % refers to the signal ratio). In outline: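 AR-bla HEK293 cells, 2,000/well; 4 h preincubation 37C/5% CO2; compound (DMSO) 16 h at 37C; LiveBLAzer B/G FRET substrate 2 h RT; fluorescence intensity read-out.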
For experiment [19] the target is unchanged. Briefly: qHTS assay to identify small molecule antagonists of the androgen receptor (AR) signaling pathway using the MDA cell line (AID 743042; also: nearly all actives have a fitted effect of over 55% in size). In outline:
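MDA-kb2 cells (human breast carcinoma, stably carrying an MMTV-luciferase reporter responsive to AR and GR) were plated at 3,000 cells/well and preincubated 5 hr at 37C, then given compound plus R1881 agonist for 16 h. ONE-Glo luminescence was read.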

For experiment [20] the target is unchanged. Briefly: qHTS assay to identify small molecule antagonists of the androgen receptor (AR) signaling pathway (AID 743035; active = well fitted inhibition curve with a large enough effect in the signal ratio in the repeat runs, not every such curve was filed as active; inconclusive = weak or mixed curves, or effect the other way; inactive = no such curve, though single readings can be large or run the other way; the % refers to the signal ratio; also: potency is read from the fitted curve at half-maximal effect). Put shortly:
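AR-bla HEK293 reporter cells; 4 h settle at 37C/5% CO2; compound + R1881 agonist, 16 h at 37C; LiveBLAzer B/G FRET substrate 2 h RT; fluorescence intensity read. qHTS format.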

The source made the active and inactive calls. Unless noted, calls follow the shape of the dose curve; as a rule, active = well fitted curve in the direction sought with a large enough effect in the repeat runs; inconclusive = weak or mixed curves; inactive = no such curve, though single readings can be large; an effect the other way counts as inactive or inconclusive.

Sequence of Androgen receptor (Homo sapiens) (P10275 whole entry, looked up): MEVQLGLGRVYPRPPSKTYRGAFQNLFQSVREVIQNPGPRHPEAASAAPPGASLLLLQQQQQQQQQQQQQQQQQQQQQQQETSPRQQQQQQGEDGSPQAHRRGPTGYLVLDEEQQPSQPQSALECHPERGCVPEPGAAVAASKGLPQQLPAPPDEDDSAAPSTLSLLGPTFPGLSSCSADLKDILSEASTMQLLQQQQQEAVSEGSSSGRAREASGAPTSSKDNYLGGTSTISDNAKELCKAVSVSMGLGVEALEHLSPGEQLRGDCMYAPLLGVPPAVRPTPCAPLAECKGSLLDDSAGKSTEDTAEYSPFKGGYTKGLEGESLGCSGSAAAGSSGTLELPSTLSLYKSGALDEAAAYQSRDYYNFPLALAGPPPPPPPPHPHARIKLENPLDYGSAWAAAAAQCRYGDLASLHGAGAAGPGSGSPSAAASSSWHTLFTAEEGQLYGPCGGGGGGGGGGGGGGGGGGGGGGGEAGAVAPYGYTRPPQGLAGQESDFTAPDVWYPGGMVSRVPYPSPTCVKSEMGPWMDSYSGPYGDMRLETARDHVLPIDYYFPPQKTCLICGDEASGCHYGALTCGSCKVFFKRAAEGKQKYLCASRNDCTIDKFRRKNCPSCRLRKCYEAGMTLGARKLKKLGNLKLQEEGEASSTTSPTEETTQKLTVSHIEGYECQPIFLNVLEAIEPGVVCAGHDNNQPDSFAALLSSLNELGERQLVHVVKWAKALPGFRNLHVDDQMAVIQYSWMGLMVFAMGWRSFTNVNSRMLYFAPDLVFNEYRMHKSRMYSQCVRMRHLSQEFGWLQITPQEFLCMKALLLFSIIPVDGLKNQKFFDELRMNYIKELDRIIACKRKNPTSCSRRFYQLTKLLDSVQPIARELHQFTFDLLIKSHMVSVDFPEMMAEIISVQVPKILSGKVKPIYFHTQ
Sequence of Estrogen receptor (Homo sapiens) (P03372 whole entry, looked up): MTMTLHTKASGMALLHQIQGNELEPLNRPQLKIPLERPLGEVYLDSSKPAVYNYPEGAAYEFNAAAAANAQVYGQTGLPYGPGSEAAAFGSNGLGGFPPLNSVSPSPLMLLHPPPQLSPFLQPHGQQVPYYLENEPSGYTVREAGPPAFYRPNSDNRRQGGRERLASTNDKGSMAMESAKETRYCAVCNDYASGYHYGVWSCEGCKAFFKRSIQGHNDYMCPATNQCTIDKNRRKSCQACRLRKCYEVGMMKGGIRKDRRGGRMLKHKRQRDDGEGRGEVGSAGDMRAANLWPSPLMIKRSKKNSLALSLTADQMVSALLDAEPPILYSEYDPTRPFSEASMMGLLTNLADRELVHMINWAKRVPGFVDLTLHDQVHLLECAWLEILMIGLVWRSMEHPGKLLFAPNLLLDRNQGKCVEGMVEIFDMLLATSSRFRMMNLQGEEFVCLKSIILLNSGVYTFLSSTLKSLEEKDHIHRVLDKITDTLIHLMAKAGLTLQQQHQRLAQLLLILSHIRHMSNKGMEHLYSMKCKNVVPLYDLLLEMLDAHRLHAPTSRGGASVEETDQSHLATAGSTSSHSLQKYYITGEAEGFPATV
Sequence of Aromatase (Homo sapiens) (P11511 whole entry, looked up): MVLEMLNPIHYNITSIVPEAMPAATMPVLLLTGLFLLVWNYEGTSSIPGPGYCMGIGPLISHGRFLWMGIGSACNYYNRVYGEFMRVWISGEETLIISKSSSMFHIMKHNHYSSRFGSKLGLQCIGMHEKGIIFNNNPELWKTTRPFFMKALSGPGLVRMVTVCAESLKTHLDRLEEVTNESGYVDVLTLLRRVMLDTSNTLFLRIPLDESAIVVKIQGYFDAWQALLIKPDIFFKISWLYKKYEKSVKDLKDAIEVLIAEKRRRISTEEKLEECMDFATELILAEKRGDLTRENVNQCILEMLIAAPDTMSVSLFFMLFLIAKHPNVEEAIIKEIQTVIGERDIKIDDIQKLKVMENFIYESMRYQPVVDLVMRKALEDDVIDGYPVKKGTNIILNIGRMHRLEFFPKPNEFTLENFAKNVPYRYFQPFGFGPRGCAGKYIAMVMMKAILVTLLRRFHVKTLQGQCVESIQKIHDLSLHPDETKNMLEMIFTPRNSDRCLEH

With `C=CC[N+]1([C@H]2C[C@H]3[C@@H]4CC[C@H]5C[C@H](OC(C)=O)[C@@H](N6CCCCC6)C[C@]5(C)[C@H]4CC[C@]3(C)[C@H]2OC(=O)CC)CCCCC1`, the Potency result in experiment [1], in experiment [2], in [3], in experiment [4], in experiment [5] and in experiment [6] was “inactive” throughout. In addition, the Potency result in experiment [8], in experiment [9], in [10], in [11] and in experiment [12] was “inactive” each time. The result in experiment [7] was inactive.

For the compound `CCc1nn(C2CCCCC2)c2cc(C3(C#N)CCC(C(=O)O)CC3)ccc12` (stereo not drawn), the Potency in [13] is 61.1 µM (active); in [4] it was 34.4 µM (active); in experiment [14] it was 61.1 µM (active); in experiment [6] it was 13.8 µM [inconclusive] (active); in experiment [12], 38.6 µM (active). For the same compound, the Potency result in experiment [3], in experiment [9], in experiment [10] and in [11] was “inactive” each time. The compound was called inactive in experiment [7].

Take `N#Cc1cc2ccccc2c2ccccc12`: the Potency result in [1], in experiment [13], in experiment [3], in [14], in experiment [5] and in experiment [8] was “inactive” each time. Moreover, the Potency entry in experiment [9], in experiment [10], in experiment [11] and in experiment [12] was “inactive” in each case. Besides, the outcome in [7] was inactive.

Consider `O=C(O)c1cccc(N(Cc2cccnc2)c2ccc(OC(F)F)c(OC(F)F)c2)c1`, for which the Potency entry in experiment [1], in experiment [2], in [15], in experiment [3], in experiment [4] and in experiment [5] was “inactive” throughout. The Potency result in experiment [11] is “inactive”. Also, in experiment [7], the call was inactive.

With `Cc1nc2ccccc2n1Cc1ccc(Cl)cc1`, the Potency is 2.11 µM (active) in experiment [16], 5.31 µM (active) in experiment [17], 4.22 µM (active) in [13] and 2.37 µM (active) in experiment [10]. Further, the Potency result in experiment [4], in experiment [5], in experiment [6], in experiment [8] and in experiment [12] was “inactive” throughout.

Turning to `C[C@@H](C1=C(CCN(C)C)Cc2ccccc21)c1ccccn1`, the Potency entry in [1], in [2], in experiment [3], in experiment [5] and in [11] was “inactive” each time. Also, the Potency in experiment [4] is 29.8 µM (active). Moreover, in experiment [7], the compound was classed as inactive.

For `CC(C)(C)C(=O)OCOP(=O)(COCCn1cnc2c(N)ncnc21)OCOC(=O)C(C)(C)C`, the Potency result in experiment [1], in [2], in experiment [3], in experiment [4], in experiment [5] and in [11] was “inactive” throughout. In experiment [12], the Potency entry is “inactive”. Besides, the result in [7] was inactive.

On to `O=C(CCN1CCN2CCCC2C1)N1c2ccccc2Sc2ccc(Cl)cc21` (stereo not drawn), for which the Potency in experiment [16] was 10.6 µM (active); in experiment [17], 11.9 µM (active); in [13] it was 23.7 µM (active); in experiment [4], 21.1 µM (active); in experiment [14], 18.8 µM (active). Also, the Potency result in [2], in [15], in experiment [3], in experiment [19], in experiment [6] and in [8] was “inactive” each time. Besides, the Potency result in experiment [9] and in experiment [12] was “inactive” each time. Further, the compound was classed as inactive in experiment [18] and in [7].

For `O=C1[C@H](CC[C@H](O)c2ccc(F)cc2)[C@@H](c2ccc(O)cc2)N1c1ccc(F)cc1`, the Potency entry in experiment [1], in experiment [2], in [3], in experiment [5], in experiment [6] and in [8] was “inactive” in each case. In addition, the Potency result in experiment [9], in [10], in experiment [11] and in experiment [12] was “inactive” in each case. Moreover, the result in experiment [7] was inactive.

As to `CC(C)(C)c1cc(O)c(C(C)(C)C)cc1O`, the Potency in [16] was 12.2 µM (active); in [17], 13.7 µM (active); in experiment [20], 43.6 µM (active); in experiment [4] it was 48.6 µM (active); in [6], 43.6 µM [inconclusive] (active); in experiment [12] it was 21.7 µM (active). For the same compound, the compound was classed as inactive in [18] and in [7]. The Potency entry in experiment [15], in experiment [3], in [8] and in [11] was “inactive” each time.

Turning to `C=C(C)C(=O)OCCOc1ccccc1`, the Potency entry in [1], in experiment [2], in experiment [15], in experiment [3], in experiment [19] and in experiment [4] was “inactive” each time. Besides, the Potency entry in [5], in experiment [8] and in experiment [11] was “inactive” in each case. Also, the call in experiment [18] and in [7] was inactive. The Potency in experiment [9] is 43.3 µM (active).

`Nc1cnn([C@@H]2O[C@H](CO)[C@@H](O)[C@H]2O)c(=O)n1`: the Potency was 27.3 µM (active) in [16] and 6.12 µM (active) in [13]. The Potency result in [2], in experiment [3], in experiment [4], in experiment [14], in [5] and in [8] was “inactive” in each case. Also, the Potency entry in experiment [9], in [10], in experiment [11] and in experiment [12] was “inactive” each time. Also, the compound was classed as inactive in [7].

The values above are taken from PubChem BioAssay (Tox21).
